# Measured values reported in paper PMC4552634, “A New Set of Chemical Starting Points with Plasmodium falciparum Transmission-Blocking Potential for Antimalarial Drug Discovery” (PLoS ONE, 2015).
# Out of some 13,000 compounds screened, about 3,200 (25%) showed an effect of 50% or more. The list shows a part of the results.
# Tested on: P. falciparum stage V gametocytes
# Design: BacTiter-Glo ATP luminescence viability of purified stage V gametocytes in 384-well plates, per cent inhibition versus DMSO
# Settings: 48 h, 5 µM; inhibitor
row,Compound,% Inhibition [%]
1,COc1cc(Cc2cnc(N)nc2N)cc(OCCCCCCN2C(=O)c3ccccc3C2=O)c1OC [TCMDC-138043],3.318
2,O=C(Nc1cccc(-c2nn3ncccc3c2-c2ccnc(Nc3ccccc3)n2)c1)c1c(F)cccc1F [TCMDC-134631],-2.939
3,CC(=O)Nc1cccc(C(=O)Nc2cccc(-c3ccc(-c4nc5cc(C(F)(F)F)ccc5[nH]4)s3)c2)c1 [TCMDC-132138],13.04
4,CN1CC[C@@H](Oc2cc(Nc3nc(-c4ccc(C#N)cc4)cs3)ccc2Cl)C1 [TCMDC-136291],12.39
5,O=C(/C=C/c1ccc(I)cc1)NCCCCCN1CCC(c2c[nH]c3ccccc23)CC1 [TCMDC-139198],49.23
6,O=C(Nc1ccc(-c2ccc(CN3CCNCC3)cc2)cc1)c1cccc(Cl)c1 [TCMDC-132590],87.95
7,Cc1cc(C)c(NC(=O)N2CCCN(CCCCCNC(=O)/C=C/c3ccc(Cl)c(Cl)c3)CC2)c(C)c1 [TCMDC-135753],28.16
8,Cc1cc(Oc2ccc(-n3ccnc3)cc2)nc(N2CCN(CCCN3CCCC3)CC2)n1 [TCMDC-132208],34.43
9,Cc1cc(-c2cccc3c(C(=O)N4CCc5cc6nccc(N7CCCN(C)CC7)c6cc54)cccc23)cc(C)n1 [TCMDC-140244],100.8
10,CCC(C)NC(=O)CN1CN(c2ccccc2)C2(CCN(C(=O)c3ccc4ccccc4c3)CC2)C1=O (stereo not drawn) [TCMDC-125174],-36.87
11,CC(O)C1CCCCN1C(=O)c1cccc(-c2cccc(-c3nc4ccccc4[nH]3)c2)c1 (stereo not drawn) [TCMDC-132313],8.745
12,Cc1noc(-c2ccccc2)c1CN1CCCC2(CC(C(=O)NCc3cccc(F)c3F)=NO2)C1 (stereo not drawn) [TCMDC-136606],-21.45
13,COc1ccc(C)cc1NC(=O)CSc1nc2cccnc2n1C1CCCCC1 [TCMDC-123649],3.671
14,Cc1ccc(NC(=O)c2ccc(CN3CCCN(CCC(C)C)CC3)cc2)cc1F [TCMDC-136410],-21.57
15,CCCCCCCN1CC[C@@H](CCCc2ccnc3ccc(OCCC4CCNCC4)cc23)[C@@H](CC)C1 [TCMDC-139819],116.4
16,O=C(NCc1ccc(Cl)cc1)c1ccc(C(=O)NCC2CCCN2CC2CCCCC2)cc1 (stereo not drawn) [TCMDC-136754],-3.385
17,CC(=O)Nc1cccc(C(=O)Nc2cccc(-c3csc(-c4nc5ccccc5[nH]4)c3)c2)c1 [TCMDC-132398],-2.258
18,COc1ccc(CC(=O)Nc2ccc(Nc3nc(C)cc(N4CCCC4)n3)cc2)cc1 [TCMDC-124966],-9.476
19,CC(C)N1CCN(C(=O)c2ccc(CNCCCN3CCN(c4ccccc4C(F)(F)F)CC3)s2)CC1 [TCMDC-136704],40.48
20,Fc1ccc2[nH]c(-c3cccc(-c4cccc(CNCc5cnn(-c6ccccc6)n5)c4)c3)nc2c1.O=C(O)C(F)(F)F [TCMDC-132976],-2.641
21,CC(C)COc1ccc(Cl)cc1Cc1ccc(-c2nc3c(F)c(F)ccc3[nH]2)o1 [TCMDC-136562],72.75
22,CCc1ccc(C2CCN(CCCCNC(=O)c3ccc(NC(=O)c4ccc(Cl)cc4)cc3)CC2)c(OCCO)c1 [TCMDC-138703],131.2

row,Compound,% Inhibition [%]
1,N#Cc1ccc(NC(=O)N2CCCN(CCCCCNC(=O)/C=C/c3ccc(Cl)c(Cl)c3)CC2)cc1 [TCMDC-135746],-26.45
2,CCNc1cc(C(=O)NC(Cc2ccccc2)C(O)CNC(C)(C)CCCC(C)C)c(F)c(N2CCCS2(=O)=O)c1 (stereo not drawn) [TCMDC-135210],12.17
3,COc1ccc2nccc([C@@H](O)CN3CCC(NC(=O)/C=C/c4cc(F)cc(NC(C)=O)c4)CC3)c2c1 [TCMDC-141030],-4.964
4,CCCC(C)Nc1nc(C)cc(NCCC(=O)Nc2ccc(OC)cc2)n1 (stereo not drawn) [TCMDC-134762],20.26
5,CN(N=Cc1ccccc1)C(N)=NCCCC#Cc1cccc(CN2CCCC2)c1 [TCMDC-136886],99.7
6,COc1cc(C(=O)N2CCOC(CCN3CCC(Cc4ccc(F)cc4)CC3)(c3ccc(Cl)c(Cl)c3)C2)cc(OC)c1OC (stereo not drawn) [TCMDC-135568],-27.28
7,COc1ccc2nccc(CCC3(O)CCC(NCc4cc5c(cc4F)SCC(=O)N5)CC3)c2c1 (stereo not drawn) [TCMDC-141917],62.44
8,CCn1cc(C=C2Oc3c(ccc(O)c3CN3CCCCC3)C2=O)c2ccccc21 [TCMDC-124888],37.53
9,COc1ccc(CCNCCCCCCNCCc2ccc(-c3ccccc3)cc2)cc1OC [TCMDC-131267],96.14
10,Cc1cccc2[nH]c(-c3cccc(-c4ccc(CN5CCN(CCO)CC5)cc4)c3)nc12 [TCMDC-133026],5.684
11,Cc1cc(Nc2ncc3c(n2)N(C2CCC2)CC3)ccc1N1CCN(C)CC1 [TCMDC-134146],20.06
12,COc1ccc(Nc2ncc3c(-c4cccc(NC(=O)Cc5cccc(F)c5)c4)c[nH]c3n2)cc1OC [TCMDC-135251],-27.44
13,c1ccc(CCNc2ccnc(Nc3ccc4cn[nH]c4c3)n2)cc1 [TCMDC-136880],16.88
14,CC(C)CCN(Cc1cncn1Cc1cccc(C(F)(F)F)c1)C(=O)c1cncc(-c2ccccc2)c1 [TCMDC-132458],37.01
15,O=C(/C=C/c1ccc(Cl)c(Cl)c1)NCCCCCN1CCC(NC(=O)Nc2ccc(Cl)c(Cl)c2)CC1 [TCMDC-139387],-30.31
16,COc1ccc(NC(=O)C2c3ccccc3C(=O)N(CC(C)C)C2c2cccs2)cc1OC (stereo not drawn) [TCMDC-125289],95.75
17,CC(C)(C)OC(=O)n1cc(C2CCN(CCCC34CCCc5cccc(c53)NC4=O)CC2)c2ccncc21 (stereo not drawn) [TCMDC-140392],2.693
18,N=C(N)c1ccc(-c2cc(-c3cccc(C(=N)N)c3)on2)cc1 [TCMDC-137264],7.482
19,COc1ccccc1NC(=O)NC1CCN(CCCCCNC(=O)/C=C/c2ccc(Cl)c(Cl)c2)CC1 [TCMDC-139385],-13.68
20,COc1ccc(Cl)cc1NC(=O)Nc1cc(C)nc2ccccc12 [TCMDC-125497],-49.54
21,CN(C)C(=S)N=Nc1c(O)[nH]c2ccc(OC(F)(F)F)cc12 [TCMDC-141099],-50.91
22,COc1cc(Nc2nccc(N3CCC(NC(=O)Nc4cccc(C(C)=O)c4)C3)n2)cc(OC)c1OC (stereo not drawn) [TCMDC-133621],-9.129

row,Compound,% Inhibition [%]
1,Cc1cc(Cl)c(S(=O)(=O)N2CCc3ccccc32)cc1OCC(=O)NC1CCCCC1 [TCMDC-124369],-19.22
2,Cn1cc(C2CCN(CCCCCNC(=O)/C=C/c3ccc(Cl)c(Cl)c3)CC2)c2cc(O)ccc21 [TCMDC-139364],-26.1
3,Cc1cc(NC2CCN(CC3CCCCC3)CC2)nc(Nc2ccccc2Cl)n1 [TCMDC-137017],-7.805
4,Cc1cccc(NC(c2cccs2)c2c(NC(=O)c3ccccc3)sc(C)c2C)n1 (stereo not drawn) [TCMDC-124747],-63.38
5,CC(C)C(=O)n1ncc2c3c(N)nc(N)nc3ccc21 [TCMDC-137841],-14.38
6,CCc1cn2c3c(cc(C(=O)N[C@@H](Cc4cccc(F)c4)[C@H](O)CNC4CCOCC4)cc13)N(C)S(=O)(=O)CC2 [TCMDC-135661],11.24
7,CCOc1cc(CC)ccc1C1CCN(CCCCNC(=O)c2ccc(NC(=O)c3ccc(C#N)cc3)cc2)CC1 [TCMDC-138662],87.14
8,CN(C)c1cccc(CN2CC=C(c3c[nH]c4ccc(Cl)cc34)CC2)c1 [TCMDC-138946],8.82
9,CN(Cc1c(Cl)cnn1C)S(=O)(=O)c1ccc2ccccc2c1 [TCMDC-124903],3.551
10,Oc1ccc(-c2ccccc2)cc1CN1CCCCC1 [TCMDC-125510],85.49
11,c1cc(CNCc2ccc3c(c2)OCO3)cc(-c2cccc(CNc3ccc4ncccc4c3)c2)c1 [TCMDC-140721],-2.829
12,N#Cc1ccc(NC(=NC2Cc3ccccc3C2)Nc2cccc(Cl)c2Cl)c(O)c1 [TCMDC-140223],-11.72
13,Cc1cccc(C)c1OC(=O)CSc1nnc(-c2ccccc2O)o1 [TCMDC-125733],-18.5
14,CS(=O)(=O)Cc1ccc(Nc2nccc(-c3c(-c4cccc(NC(=O)c5c(F)cccc5F)c4)nn4ncccc34)n2)cc1 [TCMDC-135681],52.9
15,CCc1sc(CN(CCCNc2cc(=O)c3ccccc3[nH]2)Cc2sc(CC)c(Br)c2-c2ccsc2)c(-c2ccsc2)c1Br [TCMDC-140753],49.24
16,COc1ccc(CCCc2nc(N)nc(N)c2-c2ccc(Cl)cc2)cc1 [TCMDC-137358],-7.157
17,O=C(NCCCCN1CCC(c2ccc3c(c2OCCO)CCCC3)CC1)c1ccc2oc(-c3ccc(C(F)(F)F)cc3)cc2c1 [TCMDC-138771],113.6
18,COc1ccc(NC(=O)/C=C/c2ccccc2Cl)cc1OCCN1CCC(O)(c2ccc(Cl)c(C(F)(F)F)c2)CC1 [TCMDC-140918],-10.77
19,C=C[C@H]1CN(CCCCCCC)CC[C@H]1CCNc1ccnc2ccc(OC)cc12 [TCMDC-139204],104.6
20,CN1CCC(N2CCN(Cc3ccc(-c4ccc(-c5nc6ccccc6[nH]5)s4)cc3)CC2)CC1 [TCMDC-133851],67.23
21,c1ccc(C(OCCC2CCN(Cc3cccnc3)CC2)c2ccccc2)cc1 [TCMDC-136045],0.3767
22,O=C(Nc1nc2cc(S(=O)(=O)NCCCN3CCOCC3)ccc2n1CCCn1ccnc1)c1ccc(Cl)cc1 [TCMDC-141624],31.25
